The source of these data is ChEMBL document CHEMBL1961873, “Compounds: GSK PKIS; Assays: Nanosyn kinase panel” (2012).

One may read the inhibition as the change of the read-out against control, counted positive when it falls.

Assay [1] concerns the target Protein kinase C gamma type (Homo sapiens) (UniProt P05129). Particulars: at 1 µM.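 Also: each value is an averaged percent inhibition of the enzyme.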
Assay [2] deals with T1, Protein kinase C iota type (Homo sapiens) (UniProt P41743).
T1 sequence (whole entry): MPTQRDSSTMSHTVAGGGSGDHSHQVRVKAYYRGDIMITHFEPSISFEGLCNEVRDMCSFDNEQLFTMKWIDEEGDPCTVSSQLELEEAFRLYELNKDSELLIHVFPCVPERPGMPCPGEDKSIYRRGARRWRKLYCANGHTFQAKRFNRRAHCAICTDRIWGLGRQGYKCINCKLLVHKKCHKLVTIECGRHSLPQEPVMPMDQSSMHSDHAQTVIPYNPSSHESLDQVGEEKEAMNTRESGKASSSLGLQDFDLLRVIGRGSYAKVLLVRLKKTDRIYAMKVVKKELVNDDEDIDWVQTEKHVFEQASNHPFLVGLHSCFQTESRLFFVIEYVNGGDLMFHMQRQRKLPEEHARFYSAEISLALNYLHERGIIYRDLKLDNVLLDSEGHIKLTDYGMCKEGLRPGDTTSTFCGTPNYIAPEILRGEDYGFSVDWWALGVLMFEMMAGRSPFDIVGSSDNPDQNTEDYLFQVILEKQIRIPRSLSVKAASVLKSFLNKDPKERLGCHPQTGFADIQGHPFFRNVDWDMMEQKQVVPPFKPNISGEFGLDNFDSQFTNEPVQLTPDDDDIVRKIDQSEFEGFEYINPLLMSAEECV
Particulars: at 0.1 µM.

The target in assay [3] is T1, Protein kinase C iota type (Homo sapiens). The following applies: at 1 µM.
Assay [4] addresses Protein kinase C theta type (Homo sapiens) (UniProt Q04759). Particulars: at 0.1 µM.
The target is the same in assay [5]. Particulars: at 1 µM.
The target in assay [6] is Protein kinase C beta type (Homo sapiens) (UniProt P05771). The following applies: at 0.1 µM.
Sequence of Protein kinase C beta type (Homo sapiens) (P05771 2-671 limits assumed): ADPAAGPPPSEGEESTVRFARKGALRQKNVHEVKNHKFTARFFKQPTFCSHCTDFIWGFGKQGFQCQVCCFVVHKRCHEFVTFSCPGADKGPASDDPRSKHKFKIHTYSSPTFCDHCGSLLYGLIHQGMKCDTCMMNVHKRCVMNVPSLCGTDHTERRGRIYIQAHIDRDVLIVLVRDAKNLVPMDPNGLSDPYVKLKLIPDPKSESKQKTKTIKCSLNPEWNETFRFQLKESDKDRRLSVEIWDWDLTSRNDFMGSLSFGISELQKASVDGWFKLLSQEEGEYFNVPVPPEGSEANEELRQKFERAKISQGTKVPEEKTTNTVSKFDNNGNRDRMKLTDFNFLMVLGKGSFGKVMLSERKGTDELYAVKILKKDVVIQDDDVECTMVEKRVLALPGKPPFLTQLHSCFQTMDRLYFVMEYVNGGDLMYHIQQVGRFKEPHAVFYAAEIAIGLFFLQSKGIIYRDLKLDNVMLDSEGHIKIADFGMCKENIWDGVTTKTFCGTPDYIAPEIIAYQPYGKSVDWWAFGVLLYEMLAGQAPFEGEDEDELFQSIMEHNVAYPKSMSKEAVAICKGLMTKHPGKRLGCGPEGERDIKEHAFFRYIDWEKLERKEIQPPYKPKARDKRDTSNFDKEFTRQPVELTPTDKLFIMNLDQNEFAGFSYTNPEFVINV
Assay [7] shares this target. Particulars: at 1 µM.
The target of assay [8] is T2, Serine/threonine-protein kinase D1 (Homo sapiens) (UniProt Q15139).
T2 sequence (whole entry): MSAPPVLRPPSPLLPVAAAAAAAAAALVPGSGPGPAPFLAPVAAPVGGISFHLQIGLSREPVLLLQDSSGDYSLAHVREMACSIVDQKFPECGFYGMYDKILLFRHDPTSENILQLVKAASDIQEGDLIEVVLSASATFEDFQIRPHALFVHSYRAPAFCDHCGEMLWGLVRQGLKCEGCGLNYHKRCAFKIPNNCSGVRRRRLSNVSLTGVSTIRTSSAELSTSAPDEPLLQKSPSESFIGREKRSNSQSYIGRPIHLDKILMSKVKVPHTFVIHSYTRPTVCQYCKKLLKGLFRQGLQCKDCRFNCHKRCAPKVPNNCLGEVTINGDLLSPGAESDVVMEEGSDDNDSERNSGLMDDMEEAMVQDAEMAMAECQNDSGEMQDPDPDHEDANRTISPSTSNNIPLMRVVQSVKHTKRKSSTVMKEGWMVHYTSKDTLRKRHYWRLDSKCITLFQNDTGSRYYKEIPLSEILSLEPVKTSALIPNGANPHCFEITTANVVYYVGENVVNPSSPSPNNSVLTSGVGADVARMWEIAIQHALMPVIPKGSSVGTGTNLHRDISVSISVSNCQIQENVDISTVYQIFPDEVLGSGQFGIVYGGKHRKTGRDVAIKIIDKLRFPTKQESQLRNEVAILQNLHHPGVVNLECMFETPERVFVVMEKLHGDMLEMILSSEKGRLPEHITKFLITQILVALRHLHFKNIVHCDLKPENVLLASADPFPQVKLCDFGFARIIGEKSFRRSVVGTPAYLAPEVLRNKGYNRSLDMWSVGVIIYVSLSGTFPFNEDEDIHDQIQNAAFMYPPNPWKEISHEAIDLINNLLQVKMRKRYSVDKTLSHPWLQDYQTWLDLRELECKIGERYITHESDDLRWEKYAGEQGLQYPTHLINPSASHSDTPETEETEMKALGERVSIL
Particulars: at 0.1 µM.

The target in assay [9] is T2, Serine/threonine-protein kinase D1 (Homo sapiens). The following applies: at 1 µM.
In assay [10] the target is T3, Serine/threonine-protein kinase D2 (Homo sapiens) (UniProt Q9BZL6).
T3 sequence (whole entry): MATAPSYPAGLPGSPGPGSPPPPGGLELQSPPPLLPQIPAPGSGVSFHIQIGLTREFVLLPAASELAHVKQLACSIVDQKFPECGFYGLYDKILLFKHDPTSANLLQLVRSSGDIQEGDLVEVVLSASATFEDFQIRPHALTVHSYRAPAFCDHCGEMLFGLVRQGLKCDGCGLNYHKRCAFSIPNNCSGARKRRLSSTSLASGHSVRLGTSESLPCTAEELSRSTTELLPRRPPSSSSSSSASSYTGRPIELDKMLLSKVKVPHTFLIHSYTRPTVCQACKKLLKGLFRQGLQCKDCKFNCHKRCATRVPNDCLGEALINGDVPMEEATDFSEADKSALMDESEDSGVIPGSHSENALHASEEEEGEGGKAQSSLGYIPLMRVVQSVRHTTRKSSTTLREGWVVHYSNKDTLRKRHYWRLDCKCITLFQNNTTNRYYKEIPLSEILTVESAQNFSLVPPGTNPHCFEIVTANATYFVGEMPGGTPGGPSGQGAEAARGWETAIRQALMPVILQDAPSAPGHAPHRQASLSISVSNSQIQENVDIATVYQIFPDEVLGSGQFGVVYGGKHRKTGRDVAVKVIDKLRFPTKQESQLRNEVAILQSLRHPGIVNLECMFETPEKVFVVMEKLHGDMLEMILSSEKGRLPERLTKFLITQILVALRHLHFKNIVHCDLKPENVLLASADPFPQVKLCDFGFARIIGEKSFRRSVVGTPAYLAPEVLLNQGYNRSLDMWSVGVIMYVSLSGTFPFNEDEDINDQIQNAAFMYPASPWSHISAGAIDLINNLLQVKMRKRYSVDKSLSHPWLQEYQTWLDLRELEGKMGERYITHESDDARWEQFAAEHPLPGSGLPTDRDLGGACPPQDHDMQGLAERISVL
Particulars: at 0.1 µM.

The target of assay [11] is T3, Serine/threonine-protein kinase D2 (Homo sapiens). Particulars: at 1 µM.
Assay [12] deals with T4, Serine/threonine-protein kinase D3 (Homo sapiens) (UniProt O94806).
T4 sequence (whole entry): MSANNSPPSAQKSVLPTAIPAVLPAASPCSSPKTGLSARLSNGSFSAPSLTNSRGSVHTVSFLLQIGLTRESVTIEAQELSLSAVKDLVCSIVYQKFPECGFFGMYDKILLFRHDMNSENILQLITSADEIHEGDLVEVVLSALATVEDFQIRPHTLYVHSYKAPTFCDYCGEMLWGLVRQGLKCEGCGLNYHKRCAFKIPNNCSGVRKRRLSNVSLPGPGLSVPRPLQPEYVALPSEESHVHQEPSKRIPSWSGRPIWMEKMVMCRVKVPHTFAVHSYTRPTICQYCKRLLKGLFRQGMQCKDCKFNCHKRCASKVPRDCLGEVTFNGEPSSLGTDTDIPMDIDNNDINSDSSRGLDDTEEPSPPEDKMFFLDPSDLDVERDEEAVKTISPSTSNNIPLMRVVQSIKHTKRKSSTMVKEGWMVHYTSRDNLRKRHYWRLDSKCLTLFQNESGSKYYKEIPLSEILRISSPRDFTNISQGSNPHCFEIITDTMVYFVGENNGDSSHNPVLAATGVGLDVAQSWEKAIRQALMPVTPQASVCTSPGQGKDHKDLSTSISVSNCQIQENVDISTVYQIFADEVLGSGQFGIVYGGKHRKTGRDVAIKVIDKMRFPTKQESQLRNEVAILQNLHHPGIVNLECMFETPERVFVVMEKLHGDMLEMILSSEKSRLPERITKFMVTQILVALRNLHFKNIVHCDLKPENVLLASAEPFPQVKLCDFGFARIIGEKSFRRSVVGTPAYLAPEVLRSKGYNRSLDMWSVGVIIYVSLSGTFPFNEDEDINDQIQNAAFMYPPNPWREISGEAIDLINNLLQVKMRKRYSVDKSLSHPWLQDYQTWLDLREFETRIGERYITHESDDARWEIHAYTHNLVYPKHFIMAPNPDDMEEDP
Particulars: at 0.1 µM.

Assay [13] concerns the target T4, Serine/threonine-protein kinase D3 (Homo sapiens). Particulars: at 1 µM.
The target of assay [14] is T5, cGMP-dependent protein kinase 1 (Homo sapiens) (UniProt Q13976).
T5 sequence (whole entry): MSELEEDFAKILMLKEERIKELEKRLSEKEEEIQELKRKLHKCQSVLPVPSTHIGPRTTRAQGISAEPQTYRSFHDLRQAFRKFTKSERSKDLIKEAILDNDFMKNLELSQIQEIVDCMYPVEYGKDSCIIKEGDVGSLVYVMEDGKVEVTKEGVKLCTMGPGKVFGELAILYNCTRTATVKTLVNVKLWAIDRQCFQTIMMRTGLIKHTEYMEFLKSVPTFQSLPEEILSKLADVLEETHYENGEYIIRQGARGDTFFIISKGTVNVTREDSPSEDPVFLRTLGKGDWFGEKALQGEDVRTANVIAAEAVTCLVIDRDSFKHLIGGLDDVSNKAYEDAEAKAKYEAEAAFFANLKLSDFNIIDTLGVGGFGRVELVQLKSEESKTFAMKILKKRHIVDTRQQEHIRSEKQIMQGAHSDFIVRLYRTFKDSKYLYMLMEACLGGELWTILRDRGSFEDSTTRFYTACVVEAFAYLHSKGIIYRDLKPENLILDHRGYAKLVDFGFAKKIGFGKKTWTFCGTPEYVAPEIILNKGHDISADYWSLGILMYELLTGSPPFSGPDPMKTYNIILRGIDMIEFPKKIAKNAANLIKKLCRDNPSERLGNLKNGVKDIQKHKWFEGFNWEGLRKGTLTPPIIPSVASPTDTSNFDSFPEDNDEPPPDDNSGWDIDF
The following applies: at 0.1 µM.

In assay [15] the target is T5, cGMP-dependent protein kinase 1 (Homo sapiens). Particulars: at 1 µM.
Assay [16] deals with T6, cGMP-dependent protein kinase 2 (Homo sapiens) (UniProt Q13237).
T6 sequence (whole entry): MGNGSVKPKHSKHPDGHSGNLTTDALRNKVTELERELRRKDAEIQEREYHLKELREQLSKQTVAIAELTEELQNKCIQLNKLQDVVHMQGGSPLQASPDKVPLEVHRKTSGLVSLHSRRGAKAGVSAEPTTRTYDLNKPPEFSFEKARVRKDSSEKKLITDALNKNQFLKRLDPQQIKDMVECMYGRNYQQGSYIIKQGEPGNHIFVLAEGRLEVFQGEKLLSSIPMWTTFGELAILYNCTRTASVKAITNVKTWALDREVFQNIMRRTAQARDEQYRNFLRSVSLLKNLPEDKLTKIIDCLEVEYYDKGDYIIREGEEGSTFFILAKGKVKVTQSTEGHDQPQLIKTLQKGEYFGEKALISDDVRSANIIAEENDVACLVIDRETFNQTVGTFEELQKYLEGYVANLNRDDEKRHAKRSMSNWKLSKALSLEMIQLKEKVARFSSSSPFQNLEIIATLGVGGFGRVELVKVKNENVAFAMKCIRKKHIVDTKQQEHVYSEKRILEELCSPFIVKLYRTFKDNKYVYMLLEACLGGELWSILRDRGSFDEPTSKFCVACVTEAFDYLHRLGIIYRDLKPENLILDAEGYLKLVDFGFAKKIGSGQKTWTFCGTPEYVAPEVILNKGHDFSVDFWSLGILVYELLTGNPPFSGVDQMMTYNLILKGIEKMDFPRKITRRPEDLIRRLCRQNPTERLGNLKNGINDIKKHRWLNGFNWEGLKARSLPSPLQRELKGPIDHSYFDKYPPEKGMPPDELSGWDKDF
The following applies: at 0.1 µM.

Assay [17] deals with T6, cGMP-dependent protein kinase 2 (Homo sapiens). The following applies: at 1 µM.
The target of assay [18] is T7, cAMP-dependent protein kinase catalytic subunit PRKX (Homo sapiens) (UniProt P51817).
T7 sequence (whole entry): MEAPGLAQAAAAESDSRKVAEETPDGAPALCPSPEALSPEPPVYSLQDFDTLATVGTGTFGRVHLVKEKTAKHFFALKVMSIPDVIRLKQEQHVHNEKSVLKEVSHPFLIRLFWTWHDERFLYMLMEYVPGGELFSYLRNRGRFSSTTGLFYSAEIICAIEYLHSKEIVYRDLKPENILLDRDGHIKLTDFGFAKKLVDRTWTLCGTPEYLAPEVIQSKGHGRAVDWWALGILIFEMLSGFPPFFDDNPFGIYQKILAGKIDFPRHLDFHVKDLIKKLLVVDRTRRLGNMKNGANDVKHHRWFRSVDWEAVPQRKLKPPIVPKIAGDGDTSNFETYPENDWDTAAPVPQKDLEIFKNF
Particulars: at 0.1 µM.

The target of assay [19] is T7, cAMP-dependent protein kinase catalytic subunit PRKX (Homo sapiens). The following applies: at 1 µM.
Assay [20] deals with Rho-associated protein kinase 1 (Homo sapiens) (UniProt Q13464). Particulars: at 0.1 µM.
Sequence of Rho-associated protein kinase 1 (Homo sapiens) (Q13464 2-1354 limits assumed): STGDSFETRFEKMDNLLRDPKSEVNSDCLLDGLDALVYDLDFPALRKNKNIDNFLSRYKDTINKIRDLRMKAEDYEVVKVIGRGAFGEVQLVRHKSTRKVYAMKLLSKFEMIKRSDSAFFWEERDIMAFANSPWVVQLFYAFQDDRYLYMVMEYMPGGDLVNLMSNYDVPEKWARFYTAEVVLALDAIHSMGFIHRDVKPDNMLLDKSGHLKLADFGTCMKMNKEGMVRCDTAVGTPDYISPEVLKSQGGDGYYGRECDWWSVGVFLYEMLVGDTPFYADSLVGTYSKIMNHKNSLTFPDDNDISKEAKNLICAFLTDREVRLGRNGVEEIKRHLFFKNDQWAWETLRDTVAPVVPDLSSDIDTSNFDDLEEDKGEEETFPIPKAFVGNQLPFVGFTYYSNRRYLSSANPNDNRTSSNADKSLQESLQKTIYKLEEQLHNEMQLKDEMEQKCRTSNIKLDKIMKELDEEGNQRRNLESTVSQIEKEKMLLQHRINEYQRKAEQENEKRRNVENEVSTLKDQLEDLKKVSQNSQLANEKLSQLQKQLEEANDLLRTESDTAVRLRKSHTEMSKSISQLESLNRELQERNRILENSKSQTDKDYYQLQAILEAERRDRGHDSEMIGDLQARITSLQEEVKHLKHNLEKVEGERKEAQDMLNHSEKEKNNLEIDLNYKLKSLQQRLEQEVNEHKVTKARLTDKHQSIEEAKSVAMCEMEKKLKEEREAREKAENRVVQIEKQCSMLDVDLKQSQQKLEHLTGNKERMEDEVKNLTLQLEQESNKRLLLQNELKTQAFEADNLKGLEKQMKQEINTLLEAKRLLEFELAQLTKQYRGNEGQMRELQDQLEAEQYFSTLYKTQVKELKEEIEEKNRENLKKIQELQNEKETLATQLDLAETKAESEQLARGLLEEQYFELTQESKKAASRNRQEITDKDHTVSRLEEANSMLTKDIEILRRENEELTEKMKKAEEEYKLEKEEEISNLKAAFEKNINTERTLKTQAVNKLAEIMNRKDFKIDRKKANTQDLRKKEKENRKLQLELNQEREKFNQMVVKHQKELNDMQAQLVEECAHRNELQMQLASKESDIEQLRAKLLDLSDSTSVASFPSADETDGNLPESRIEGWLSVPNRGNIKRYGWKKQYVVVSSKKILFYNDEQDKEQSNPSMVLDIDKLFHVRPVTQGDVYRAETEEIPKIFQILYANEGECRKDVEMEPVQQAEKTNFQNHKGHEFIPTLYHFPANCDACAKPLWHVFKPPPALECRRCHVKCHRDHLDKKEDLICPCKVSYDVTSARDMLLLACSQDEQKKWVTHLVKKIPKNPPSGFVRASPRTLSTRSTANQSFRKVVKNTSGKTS

Sequence of Protein kinase C theta type (Homo sapiens) (Q04759 whole entry, looked up): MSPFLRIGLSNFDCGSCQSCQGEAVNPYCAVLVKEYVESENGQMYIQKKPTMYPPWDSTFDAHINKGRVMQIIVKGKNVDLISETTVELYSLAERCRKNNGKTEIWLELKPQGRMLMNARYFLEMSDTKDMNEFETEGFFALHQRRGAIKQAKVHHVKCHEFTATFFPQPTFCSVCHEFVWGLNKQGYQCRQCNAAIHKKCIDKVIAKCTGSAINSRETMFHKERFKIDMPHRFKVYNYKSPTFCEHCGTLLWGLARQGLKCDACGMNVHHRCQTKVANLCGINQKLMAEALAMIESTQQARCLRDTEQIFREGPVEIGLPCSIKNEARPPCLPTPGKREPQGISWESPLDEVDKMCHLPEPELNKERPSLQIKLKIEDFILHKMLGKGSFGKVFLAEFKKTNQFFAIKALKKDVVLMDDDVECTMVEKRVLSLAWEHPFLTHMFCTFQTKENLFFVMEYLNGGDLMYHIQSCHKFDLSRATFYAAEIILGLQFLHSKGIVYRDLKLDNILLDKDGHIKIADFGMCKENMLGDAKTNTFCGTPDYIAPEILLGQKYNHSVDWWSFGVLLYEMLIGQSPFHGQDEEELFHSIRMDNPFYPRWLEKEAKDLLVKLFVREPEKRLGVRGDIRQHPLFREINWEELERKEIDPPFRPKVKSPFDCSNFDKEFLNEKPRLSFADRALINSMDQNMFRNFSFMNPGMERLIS

As to `CS(=O)(=O)CCNCc1ccc(-c2ccc3ncnc(Nc4ccc(OCc5ccccc5)c(C(F)(F)F)c4)c3c2)o1`, the inhibition in assay [1] turned out to be 0.29%; in [2], 1.93%; in [3], 2.76%; in assay [4], 1.99%; in [5], 1.95%; in assay [6] it was 1.11%. Further, the inhibition in [7] was 1.5%; in assay [8], 3.89%; in assay [9], 5.55%; in assay [10] it was 3.28%; in assay [11], 2.47%; in assay [12] it was 4.3%. Moreover, the inhibition in [13] amounted to 4.39%; in assay [14], 2.93%; in [15] it was 0.85%; in [16] it was 1.82%; in assay [17] it was 0.3%; in assay [18] it was 2.36%. Also, the inhibition in assay [19] was 2.08%; in [20], 10.3%.
Regarding `COc1cccc(-c2c[nH]c3c(N/N=C/c4ccncc4)ncnc23)c1`, the inhibition was determined as 7.65% in assay [1]; 4.1% in assay [2]; 20.3% in assay [3]; 0.91% in assay [4]; 0.99% in assay [5]; 1.66% in assay [6]. For the same compound, the inhibition in assay [7] came to 5.79%; in assay [8], 1.3%; in [9] it was 6.07%; in assay [10] it was 1.26%; in [11], 5.96%; in assay [12], 1.85%. In addition, the inhibition in assay [13] is 5.38%; in [14], 2.91%; in assay [15], 4.69%; in assay [16], 1.71%; in assay [17], 8.58%; in assay [18], 1.13%. Also, the inhibition was -0.16% in [19] and 1.94% in assay [20].
